Compound activity: PubChem BioAssay, National Center for Advancing Translational Sciences (NCATS)
Rows were chosen to be rich in hits. Some 19% of all compounds tested hit in one or more screens of this group.
DT40 TDP1 no CPT = qHTS for Inhibitors of human tyrosyl-DNA phosphodiesterase 1 (TDP1): qHTS in cells in absence of CPT; DT40 Tdp1-/- hTDP1 cells, no CPT, ATP luminescence, 48 h; Potency, µM (series often up to 46.2 µM), without a hit: at the top dose activity change, negative = growth inhibition, actives largely listed as inhibitors; 420,000 tested, 15% active; also: potency is read from the fitted curve at half-maximal effect; % is scaled to controls: 0 for no effect and ±100 for the full control effect; nearly all actives have a fitted effect of over 55% in size
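Camptothecin absent (DMSO only). Human TDP1-complemented DT40 knockout cells, 400 cells/well, 37 °C for minimum 48 hr; ATP measured via CellTiter-Glo, 30 min dark incubation, luminescence.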
TGFb SMAD3 inh = inhibitors of TGF-b signaling; HepG2 CAGA-GFP TGF-b/SMAD3 reporter, GFP fluorescence, 18 h; TGF-beta stimulated, 500 pg/mL final; Potency, µM (top dose mostly 46.1 µM), for the others: top-dose activity, negative = inhibition, usual class: inhibitors; 410,000 tested, 1.2% active; AID 588855; also: potency is read from the fitted curve at half-maximal effect; % is scaled to controls: 0 for no effect and ±100 for the full control effect; nearly all actives have a fitted effect of over 65% in size
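TGF-beta reporter screen: HEPG2 CAGA-GFP, 1% FBS, 500 pg/mL TGF-beta final, 18 h; per-cell GFP summed per well; curves fitted and categorized by class.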
TDP1 block = TDP1 (human) enzyme inhibition | Q9NUW8 | recombinant TDP1, AlphaScreen DNA substrate cleavage | Potency, µM (series often up to 130 µM), for inactives: top-dose activity change, negative = inhibition, usual class: inhibitors | 350,000 tested, 0.28% active; also: potency is read from the fitted curve at half-maximal effect; % is scaled to controls: 0 for no effect and ±100 for the full control effect; nearly all actives have a fitted effect of over 40% in size
Target sequence (Q9NUW8 whole entry, looked up): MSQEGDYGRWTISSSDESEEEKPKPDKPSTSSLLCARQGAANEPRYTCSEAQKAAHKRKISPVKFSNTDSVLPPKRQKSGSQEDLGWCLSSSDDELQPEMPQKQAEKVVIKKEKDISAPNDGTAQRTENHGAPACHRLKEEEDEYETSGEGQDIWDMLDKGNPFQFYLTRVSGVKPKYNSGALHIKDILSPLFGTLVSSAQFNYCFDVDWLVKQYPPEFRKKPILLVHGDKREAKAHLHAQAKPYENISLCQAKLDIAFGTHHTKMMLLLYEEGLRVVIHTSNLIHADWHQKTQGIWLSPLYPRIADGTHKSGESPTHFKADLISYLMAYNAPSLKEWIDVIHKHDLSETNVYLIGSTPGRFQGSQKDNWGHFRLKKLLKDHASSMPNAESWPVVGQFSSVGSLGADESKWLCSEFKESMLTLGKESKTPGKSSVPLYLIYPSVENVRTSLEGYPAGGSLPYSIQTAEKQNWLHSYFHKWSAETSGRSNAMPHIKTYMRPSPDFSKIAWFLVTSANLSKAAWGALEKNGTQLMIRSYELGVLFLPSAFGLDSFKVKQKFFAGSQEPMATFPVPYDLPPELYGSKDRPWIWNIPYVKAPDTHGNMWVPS
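Recombinant human Tdp1 (E. coli-expressed, 1 nM final) preincubated with compounds 15 min at room temperature, then 5'-biotin/3'-phosphotyrosine-FITC DNA substrate (15 nM final) added for 5 min. AlphaScreen beads (10 ug/ml final) added 10 min; cleavage lowers signal.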
IL-1B inflam inh = blocks inflammasome-driven IL-1 beta release. THP-1 LPS/ATP IL-1B secretion, AlphaLISA, 16 h; stronger effect = lower value. activity change, % at 57.5 µM. 360,000 tested, 4.7% active; in the data active = activity change below about -50%; inconclusive = mostly about -30% to -49%; also: % is scaled to controls: 0 for no effect and ±100 for the full control effect
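THP-1 cells pretreated 1 hr with compounds (up to 57.5 uM final), then stimulated with LPS (250 ng/mL final) plus ATP (1.25 mM final); secreted IL-1B measured by AlphaLISA after 16 hr, decreased signal indicating inhibition.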
TDP1 cell CPT = growth inhibition of DT40 Tdp1-/-;hTDP1 cells with camptothecin (screen for TDP1 inhibitors) | chicken DT40 Tdp1-/-;hTDP1 cells + 20 nM CPT, ATP luminescence, 48 h | AID 686979 | 420,000 tested, 12% active | Potency, µM (series often up to 46.2 µM), inactives show top-dose activity change, negative = growth inhibition, usual class: inhibitors; also: potency is read from the fitted curve at half-maximal effect; % is scaled to controls: 0 for no effect and ±100 for the full control effect; nearly all actives have a fitted effect of over 55% in size
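Chicken DT40 Tdp1-/- cells stably complemented with human TDP1 were seeded at 400 cells/well in medium containing 20 nM camptothecin, exposed to pin-transferred compounds, and grown at 37 °C for at least 48 hr. Viability was read as ATP luminescence.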
HepG2 viability = kills HepG2 cells in TGF-b inhibitor counter-screen. HepG2 CAGA-GFP viability, ATP luminescence, 18 h. Potency, µM (highest dose often 46.1 µM), for inactives: top-dose activity change, negative = cytotoxicity, hits mostly cytotoxic. 410,000 tested, 0.76% active; also: potency is read from the fitted curve at half-maximal effect
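CellTiter-Glo luminescence gave cytotoxicity after 18 hours at 37 degrees C. The cells were HepG2 CAGA-GFP in 1% FBS DMEM, stimulated with 500 pg/mL TGF-beta after compound addition. %Activity was normalised to no-cell wells (complete cell-killing) and DMSO (no toxicity), and curves were fitted and classified.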
Numbers without * were called inactive; ? = inconclusive; · = no result shown; [ ] = remark or other dose. Unless noted, calls follow the shape of the dose curve; as a rule, active = well fitted curve in the direction sought with a large enough effect; inconclusive = small, poorly fitted or top-dose-only effect, or another doubt; inactive = no such curve, though single readings can be large; an effect the other way counts as inactive or inconclusive.

SMILES	DT40 TDP1 no CPT	TGFb SMAD3 inh	TDP1 block	IL-1B inflam inh	TDP1 cell CPT	HepG2 viability
Cc1cc(NCCCN2CCOCC2)n2ncc(-c3ccccc3)c2n1	?	?	2%	-5	?	-24%
CCCc1ccc(C(=O)NNC(=O)c2ccc(Cl)cc2)cc1	-10%	-2%	7%	-25	4%	-2%
CC(=O)c1ccc(N2C(=O)N(CC(=O)c3ccc(C)cc3)c3ccccc3S2(=O)=O)cc1	23µM*	-5%	-2%	·	?	-14%
Cc1oc2c(c1C(=O)NCc1ccccc1F)C1=NCCN1C=N2	-11%	2%	7%	·	0%	1%
COc1ccccc1N1CCN(c2nc(-c3ccc(C)cc3)nc3ccccc23)CC1	23µM*	-21%	8%	·	23µM*	-4%
CC(C)(Oc1ccc(Cl)cc1)C(=O)Nc1ccc(-c2nc3ncccc3o2)cc1	18µM*	36%	2%	·	16µM*	1%
Cc1cc(NC(=O)Nc2cccc(Cl)c2)n(-c2ccccc2)n1	?	0%	-1%	-14	-3%	-3%
Cc1ccc2[nH]c(C(=O)N/N=C/c3ccccc3O)c(C)c2c1	4.6µM*	?	·	96	4.6µM*	-12%
CCc1ccc(NCc2nc3ccccc3c(=O)[nH]2)cc1	-12%	-1%	3%	22	-10%	-16%
Cc1ccc(Cn2c(SCc3ccc(C(=O)O)cc3)nc3cccnc32)cc1	-10%	?	-1%	·	-27%	20%
COc1cc(O)c(C(CCN2CCOCC2)c2ccc3c(c2)OCO3)c(OC)c1 (configuration not stated)	?	?	13%	-23	?	-10%
CC(C)N(C)c1ncnc2c1ncn2[C@H]1CN(Cc2ccc(-c3ccccc3)cc2)C[C@@H](CO)O1	6.5µM*	?	·	-13	7.3µM*	-87%
COc1cccc(-c2csc(Nc3ccc(Oc4ccccc4)cc3)n2)c1	?	?	·	-18	?	-3%
N#CC1=C(N)C(C#N)(C#N)[C@H](c2c(F)cccc2F)[C@H]2CC3(CC=C12)OCCO3	16µM*	-14%	6%	40	?	-48%
Cc1[nH]n(C(N)=S)c(=O)c1C(c1ccccc1)C(C#N)C#N (configuration not stated)	1.5µM*	-14%	10%	-10	1.5µM*	-5%
Brc1cccc[n+]1C/C=C/C[n+]1ccccc1Br	-18%	13%	·	·	0%	-77%
COc1ccc(S(=O)(=O)N2CCCCCC2)cc1C(=O)N(CC(C)C)C1CCS(=O)(=O)C1 (configuration not stated)	-29%	-25%	·	5	-2%	-11%
Cc1ccc(Cc2c(-c3ccc(C#N)cc3)nc3c(C)cc(Br)cn23)cc1	?	-12%	·	7	?	-18%
COc1ccc(C2=Nn3c(nc4sc(C(=O)Nc5cccc(C)c5)c(C)c4c3=O)SC2)cc1	?	-1%	6%	·	?	-25%
S=C(NCCCN1CCOCC1)N1CCN(c2nc(-c3ccccc3)cs2)CC1	23µM*	-19%	0%	-87*	?	-28%
CN(C)c1ccc(C=O)c(O)c1	-3%	12%	·	·	0%	23%
CCOC(=O)c1ccc(N(CC2CO2)S(=O)(=O)c2ccc(C)cc2)cc1 (configuration not stated)	16µM*	-2%	·	?	13µM*	-19%
COc1ccc(Nc2nc(-c3cccs3)cs2)cc1	23µM*	-13%	6%	4	21µM*	8%
CC1(C(=O)Nc2ccccc2)CCN1C(=O)CCc1ccc(Cl)cc1Cl (configuration not stated)	21µM*	-21%	·	-6	?	-18%
Cc1nc(Nc2ccc(Cl)cc2)c2oc3ccccc3c2n1	?	-23%	·	12	?	-27%
SMILES	DT40 TDP1 no CPT	TGFb SMAD3 inh	TDP1 block	IL-1B inflam inh	TDP1 cell CPT	HepG2 viability
CC(=O)Nc1ccc(C(=O)N2CCCC(n3cc(C(=O)NCC(C)C)nn3)C2)cc1 (configuration not stated)	-6%	·	·	·	0%	·
N#Cc1ccccc1NC(=O)CSc1nnc(-c2ccccc2)n1-c1ccccc1	?	-9%	0%	26	23µM*	-36%
CC(C)COc1ccc(C(=O)N(Cc2cccc(F)c2)C2CCS(=O)(=O)C2)cc1 (configuration not stated)	?	-3%	5%	·	21µM*	-23%
COc1ccc(Cl)cc1-n1cc(-c2ccccc2)nc1SCC(=O)Nc1ccc(C)cc1	18µM*	-29%	9%	·	?	-18%
COC(=O)C1=C(C)NC(C)=C(C(=O)OC)C1c1ccc(-c2cccc(Cl)c2Cl)o1	?	?	3%	?	?	-15%
CC1=C(C(=O)Nc2cccnc2)C(c2ccc(C)cc2)n2nc(SCc3ccccc3F)nc2N1 (configuration not stated)	-11%	-1%	3%	·	-3%	-9%
O=C(Nc1ccc(F)c(F)c1)c1ccc(F)c(S(=O)(=O)N2CCC3(CC2)OCCO3)c1	13µM*	-8%	-32%	-60*	16µM*	-9%
COc1cccc(NC(=O)[C@@H](NC(=O)N2CCn3c2nc2ccccc23)C(C)C)c1	13µM*	?	6%	5	-13%	-2%
COc1cccc2cc(C(=O)NCc3ccccc3Cl)c(=O)oc12	0%	-4%	·	2	10%	-14%
COc1ccc(C(CCN2CCN(c3ccccc3)CC2)c2c(O)cc(OC)cc2OC)cc1 (configuration not stated)	21µM*	?	20%	-7	16µM*	-13%
COc1ccccc1-c1ccnc(-n2ncc(C(=O)NCCc3ccccn3)c2C)n1	?	·	·	·	-2%[9.04 µM]	·
Cn1nc(C(=O)Nc2cccc(S(=O)(=O)N3CCCCC3)c2)c2ccccc2c1=O	?	10%	-2%	-54*	?	-4%
CCS(=O)(=O)c1ncc(N(Cc2ccccc2)Cc2ccco2)c(C(=O)Nc2ccc(C)c(C)c2)n1	12µM*	0%	1%	·	21µM*	4%
CCc1cccc(NC(=O)C(CC(C)C)NS(=O)(=O)c2ccc3c(c2)oc(=O)n3C)c1 (configuration not stated)	?	-30%	-5%	·	?	-8%
